Cruzain Triton = cruzain (T. cruzi) inhibition with detergent; P25779; purified cruzain, Z-FR-AMC fluorescence, 0.01% Triton; Potency, µM, inactives show max response, negative = inhibition, hits mostly inhibitors; 0.43% of 200,000 active; AID 1478;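 further: plate controls were neutral wells for no effect and buffer without enzyme for full effect; nearly all actives have a fitted effect of over 40% in size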
Target sequence (P25779 123-467 limits assumed): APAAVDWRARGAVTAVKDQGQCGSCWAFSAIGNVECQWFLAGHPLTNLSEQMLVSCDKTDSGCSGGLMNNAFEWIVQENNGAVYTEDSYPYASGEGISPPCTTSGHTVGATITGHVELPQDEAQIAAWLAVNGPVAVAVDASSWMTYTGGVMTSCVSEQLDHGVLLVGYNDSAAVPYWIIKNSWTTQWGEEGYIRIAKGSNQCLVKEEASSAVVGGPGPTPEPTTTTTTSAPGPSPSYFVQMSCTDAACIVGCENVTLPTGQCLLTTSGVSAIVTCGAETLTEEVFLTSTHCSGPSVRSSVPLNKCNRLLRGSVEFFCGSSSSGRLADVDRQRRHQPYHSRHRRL
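Purified cruzain (1.5 nM final) was preincubated with compounds for 15 min at room temperature in 100 mM sodium acetate pH 5.5, 5 mM DTT, 0.01% Triton X-100. Reaction started with 2 uM Z-FR-AMC; AMC fluorescence change over 60 s gave activity.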
Cruzain inh noDet = blocks cruzain activity in detergent-free assay; P25779; purified cruzain, Z-FR-AMC fluorescence, no detergent; Potency, µM, for the others: max response, negative = inhibition, hits mostly inhibitors; 2.3% of 200,000 active; AID 1476;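 further: plate controls were enzyme without inhibitor for no effect and buffer without enzyme for full effect; nearly all actives have a fitted effect of over 40% in size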
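Purified cruzain at 1.5 nM, pre-incubated 15 min with compound at room temperature in 100 mM sodium acetate pH 5.5, 5 mM DTT, 0.00005% Triton X-100. Reaction started with 2 uM Z-FR-AMC; AMC fluorescence increase over 60 s gives rate.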
* marks the source's active call; other numbers are inactive results; ? = inconclusive. A selection: hits, their analogues and other compounds. The true share with any hit is near 2.5%. The call rests on the fitted dose curve; in most records, active means well fitted curve in the direction sought with a large enough effect; inconclusive means small, poorly fitted or top-dose-only effect, or another doubt; inactive means no such curve, though single readings can be large; an effect the other way counts as inactive or inconclusive. Potency means the concentration at half of the fitted maximal effect.

SMILES	Cruzain Triton	Cruzain inh noDet
COc1ccc(/C=N/N2CCN(C3c4ccccc4-c4ccccc43)CC2)cc1O	-4%	15%
CCOC(=O)C1=C(CSc2nc(-c3ccccc3)ccc2C#N)OC(N)=C(C#N)C1c1cccnc1 (stereo unspecified)	-5%	?
COc1c(C)cccc1C(=O)Nc1ccc(Cl)c(-c2nc3cc(C)ccc3o2)c1	-4%	?
C=CC[C@@](C(C)=O)(C(=O)OC)C(NC(=O)OC(C)(C)C)c1ccccc1 (stereo partly specified)	4%	-13%
O=C(COc1ccccc1Cl)N(Cc1ccco1)Cc1ccco1	-6%	-5%
N#C/C(=C\c1ccc(-c2ccc(F)cc2)o1)C(=O)Nc1nc(-c2cccs2)cs1	5%	6.3µM*
CCCC(=O)NCCc1c2n(c3ccc(OC)cc13)Cc1ccccc1-2	-7%	5%
O=C(O)c1cccc(SSc2cccc(C(=O)O)c2)c1	2%	0%
c1cc(CNc2ccc3c(c2)OCO3)ccn1	-6%	-12%
O=[N+]([O-])c1ccc(-c2cn(-c3ccc(Cl)cc3)c(=S)[nH]2)cc1	-1%	?
COc1ccc(Cl)cc1NC(=O)CSc1ncnc2c1oc1ccccc12	-2%	16µM*
CCCC1=NN2C(=N)/C(=C\c3cc(C)n(-c4cccc(C)c4)c3C)C(=O)N=C2S1	-10%	?
COCCn1c(=O)cnc2cnc(Nc3ccccc3)nc21	-7%	-9%
COC(=O)NC(=S)Nc1ccc(Oc2ccc(Cl)cc2Cl)c(Cl)c1	-4%	25µM*
O=C1C2CC=CCC2C(=O)N1c1nc2n(n1)C(c1ccccc1)CC(c1ccccc1)N2 (stereo unspecified)	-3%	?
O=C(Nc1ccc2c(c1)CCC2)c1cc(S(=O)(=O)N2CCN(c3ccccc3)CC2)ccc1Cl	1%	4µM*
COc1ccc(Cl)cc1NC(=O)CCN1C(=O)c2ccccc2Sc2ncccc21	-2%	-9%
CSc1ccc(CCNc2ncnc3onc(C)c23)cc1	1%	12%
COc1ccccc1CNc1nc(-c2ccoc2)nc2ccccc12	-4%	25µM*
CC(=O)Nc1ccc(OC(=O)c2cc3cc(Br)ccc3oc2=O)cc1	0%	0%
COC(=O)Cn1c(=NC(=O)c2ccc(Cl)s2)sc2cc(F)ccc21	-9%	25µM*
Cc1cccc(-n2c(C)cc(/C=C3/C(=N)N4C(c5ccccc5)=CSC4=NC3=O)c2C)c1	-4%	5µM*
Cc1onc(-c2c(F)cccc2Cl)c1C(=O)OCC(=O)NC(c1ccccc1)c1ccccc1	-4%	32µM*
Cc1ccc(OCC(=O)Nc2ccc3nc(SCC(=O)N(C)c4ccccc4)sc3c2)cc1	-3%	?
Cc1cccc(-c2nc3scc(CCNS(=O)(=O)c4ccc5c(c4)OCCO5)n3n2)c1	-4%	2%
SMILES	Cruzain Triton	Cruzain inh noDet
COc1cc(Nc2nc(SCc3ccccc3Cl)nc3ccccc23)cc(OC)c1	1%	16µM*
Cc1c([N+](=O)[O-])cc(C(=O)Oc2ccc(Br)cc2C(=S)N2CCCCC2)cc1[N+](=O)[O-]	-2%	25µM*
CCC(C(=O)NC1CCCCC1)n1c(SCc2cccc(C)c2)nc2ccncc21 (stereo unspecified)	14µM*	?
Cc1ccc(C)c(Cn2c(SCC(=O)N(C)Cc3ccccc3)nc3ccccc32)c1	-3%	9%
CC(C)(C)c1ccc(C(=O)NCC(=O)OCC(=O)Nc2ccccc2[N+](=O)[O-])cc1	-6%	5%
COC(=O)c1c(C)oc2ccc(N(C(=O)c3ccncc3)S(=O)(=O)c3cc(C)c(C)cc3C)cc12	-6%	2%
CC(=O)c1cc2c(cc1NC(=O)c1cnn(-c3ccc(C)cc3)c1-n1cccc1)OCO2	-3%	-12%
O=C(CCCn1c(=O)c2cccn2c2ccccc21)NCCc1ccc(Cl)cc1	-12%	10%
CCOC(=O)c1ccc(N2Cc3ccccc3C2=N)cc1	1%	-21%
C=C(Cl)CSC(=S)N(CC)CC	-2%	-4%
CCC(CO)NC(=O)[C@@H]1C=C2c3cccc4[nH]cc(c34)C[C@H]2N(C)C1 (stereo partly specified)	-8%	?
O=C(Nc1ncc(Cc2ccc(C(F)(F)F)cc2)s1)c1ccc(-c2cccc([N+](=O)[O-])c2)o1	-3%	13µM*
Cc1ccccc1-c1noc(-c2ccc(N3CCN(C)CC3)c([N+](=O)[O-])c2)n1	-4%	?
Cc1cc(C)cc(NC(=O)c2ccc3c(c2)nnn3C2CCCC2)c1	-5%	-7%
CN1/C(=C\C(=O)COC(=O)CN2C(=O)C3CC=CCC3C2=O)C(C)(C)c2ccccc21 (stereo unspecified)	-8%	9%
C=CCn1c(SCC(=O)N2CCCC2)nc2scc(-c3cccs3)c2c1=O	-1%	2%
CCn1cnc2scc(-c3ccccc3)c2c1=O	4%	-11%
O=C(Nc1ccc(N2CCCC2)cc1)c1cccc(-c2cc3ccccc3oc2=O)c1	-16%	4µM*
O=C(NCCc1ccccc1)c1ccc(CSc2nc3ccncc3n2Cc2ccc(F)cc2)cc1	-8%	0%
CCOc1ccccc1N(CC)C(=O)c1cc2c(=O)n(CC)c3ccccc3c2s1	-2%	?
COc1cc(Nc2nc(SCc3cccc(Cl)c3)nc3ccccc23)cc(OC)c1	0%	20µM*
CCc1ccc2occ(CC(=O)Nc3c(C(=O)Nc4ccc(Cl)cc4)oc4ccccc34)c2c1	-2%	10µM*
CCCCCOc1ccc(C(=O)N(Cc2ccccc2)C2CCS(=O)(=O)C2)cc1 (stereo unspecified)	-4%	?
COc1ccc(CC(=O)Nc2nnc(-c3cccc([N+](=O)[O-])c3)s2)cc1	0%	?
O=C(N/N=C/c1ccc(OC(=O)c2cccs2)cc1)c1cccc(F)c1	-22%	20µM*
SMILES	Cruzain Triton	Cruzain inh noDet
CCOC(=O)c1c(C)sc(-c2c(-c3ccc4c(c3)OCCO4)[nH]c3c2c(=O)[nH]c(=O)n3C)c1O	-5%	?
CCOC(=O)c1c(C)[nH]c(C(=O)CSc2nnc(Nc3ccccc3F)s2)c1C	-4%	13µM*
O=C(NCCc1ccccc1)c1cc(Sc2cccc(Cl)c2)nc2ccccc12	2%	-2%
COc1ccc(OC)c(C2c3c(-c4ccc(Br)cc4)n[nH]c3C(=O)N2c2ccc(Cl)cc2)c1 (stereo unspecified)	-2%	16µM*
COc1cc(Nc2nc(SCc3ccccc3F)nc3ccccc23)cc(OC)c1	1%	25%
Cc1ccc(CNc2ccc3c(c2)OCO3)cc1	-3%	25µM*
CCc1ccccc1NC(=O)N1CCN(c2cc(-c3noc(C)n3)ccc2C)CC1	1%	0%
C=CCCC(=O)Nc1nc(C)c(-c2csc(Nc3cc(Cl)ccc3OC)n2)s1	-4%	16µM*
CCOC(=O)c1c(NC(=S)Nc2ccc(C)cc2)sc2c1CCC2	-5%	?
COc1ccc(/C=C2\CCCC3C2=NN(C(=O)CSc2ncn[nH]2)C3c2ccc(OC)cc2)cc1 (stereo unspecified)	-5%	?
CCOC(=O)c1cnn(-c2cccc(Cl)c2)c1C1CCN(C(=O)OC(C)(C)C)CC1	-1%	-7%
COc1cc2ncc3c(-c4ccccc4)nn(-c4ccc(C)cc4)c3c2cc1OC	-1%	?
CCc1ccc(OCC(=O)NC(=S)Nc2ccc(C)cc2C)c(Br)c1	6%	13µM*
O=C(Nc1ncc(Cc2cccc(Cl)c2)s1)c1ccc([N+](=O)[O-])cc1	-3%	?
Cc1noc(/C=C/c2ccccc2F)c1S(=O)(=O)N1CCC(C(=O)N(C)Cc2ccco2)CC1	-5%	?
COc1ccc(Cl)cc1Nc1nc(-c2sc(NC(=O)CC(C)C)nc2C)cs1	-2%	20µM*

Compound activity (PubChem)
